The values that follow come from PubChem BioAssay (NCI).

This is part of a sample that, as a whole, favours compounds with a hit. Of some 83,000 tested, about 20% had one in any assay.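 Cell lines were cultured in 96-well plates, exposed to a single compound concentration, and assessed for percent growth 48 hours later.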 A number with no mark means an inactive call. Active and inactive are the calls of the source. How the source made its calls: active means growth percent below 10; inactive means the rest.

Common to all, as to experiment: NCI-60 one-dose screen, 48 h (100 = growth as untreated, 0 = no growth, -100 = all killed)
One test concerns NCI-H23 lung. Particulars: 10 µM unless noted.
In another test the test system is HOP-62 NSCLC. Particulars: 10 µM unless noted.
In the next test the test system is NCI-H460 lung. Particulars: 10 µM unless noted.
The test system of a further test is A549/ATCC NSCLC. Particulars: 10 µM unless noted.
In a further test the test system is K-562 leukemia. Particulars: 10 µM unless noted.
The next test deals with RXF 393 renal. Particulars: 10 µM unless noted.
Another test concerns SF-295 CNS. Particulars: 10 µM unless noted.
For a further test, the system named is UACC-257 melanoma. Particulars: 10 µM unless noted.
In a further test the test system is U251 CNS. Particulars: 10 µM unless noted.
A further test has as its system SK-MEL-28 melanoma. Particulars: 10 µM unless noted.
Another test deals with SK-MEL-2 melanoma. Particulars: 10 µM unless noted.
The next test relates to UO-31 renal. Particulars: 10 µM unless noted.
In the next test the test system is TK-10 renal. Particulars: 10 µM unless noted.
In a further test the test system is A498 renal. Particulars: 10 µM unless noted.
The test system of a further test is HL-60(TB) leukemia. Particulars: 10 µM unless noted.
In a further test the test system is SR leukemia. Particulars: 10 µM.
In another test the test system is OVCAR-4 ovarian. Particulars: 10 µM unless noted.
In a further test the test system is BT-549 breast. Particulars: 10 µM.
A further test deals with HCC-2998 colon. Particulars: 10 µM unless noted.
The next test concerns LOX IMVI melanoma. Particulars: 10 µM unless noted.

Consider `O=C(C(=O)N1CCCC1)c1cn(CCCCCn2cc(C(=O)C(=O)N3CCCC3)c3ccccc32)c2ccccc12`, for which the growth in the test with NCI-H23 lung is 91.1%; in the test on HOP-62 NSCLC, 102%; in the test on NCI-H460 lung, 91.3%; in the test with A549/ATCC NSCLC it was 85.2%; in the test with K-562 leukemia it was 68.8%; with RXF 393 renal, 108%. The growth in the test with SF-295 CNS is 93.9%; in the test with UACC-257 melanoma, 102%; in the test on U251 CNS it was 88%; with SK-MEL-28 melanoma, 106%; in the test with SK-MEL-2 melanoma it was 114%; with UO-31 renal, 61.6%. The growth with TK-10 renal is 112%; in the test with A498 renal, 94.1%; in the test with HL-60(TB) leukemia, 109%; with SR leukemia it was 67.7%; with OVCAR-4 ovarian it was 73%; in the test on BT-549 breast it was 90%. Besides, the growth in the test with HCC-2998 colon was 103%.
In the case of `CC(=O)Oc1ccc(Cl)cc1`, the growth in the test with NCI-H23 lung is 94.2%; in the test with HOP-62 NSCLC, 87.8%; in the test with NCI-H460 lung it was 101%; with A549/ATCC NSCLC it was 97.9%; in the test on K-562 leukemia, 94.5%; in the test on RXF 393 renal it was 105%. The growth in the test with SF-295 CNS was 112%; with UACC-257 melanoma, 95.1%; in the test with U251 CNS, 97.8%; in the test with LOX IMVI melanoma, 90.5%; in the test on SK-MEL-28 melanoma, 89.5%; with SK-MEL-2 melanoma it was 106%. Further, the growth in the test with UO-31 renal was 59%; in the test with TK-10 renal it was 97%; in the test on A498 renal it was 82.2%; in the test on HL-60(TB) leukemia, 98.4%; in the test on OVCAR-4 ovarian, 97.3%; in the test with BT-549 breast, 98.3%. For the same compound, the growth in the test on HCC-2998 colon was 96.1%.
Consider `CC12CCC(=O)C=C1CCC1C2CCC2(C)C(C(=O)COC(=O)Cc3ccc(N(CCCl)CCCl)cc3)CCC12` (centres undefined), for which the growth with NCI-H23 lung is 94%; with HOP-62 NSCLC it was 106%; in the test on NCI-H460 lung, 40.5%; in the test with K-562 leukemia, 77.5%; in the test on SF-295 CNS, 74.5%; with U251 CNS, 75.5%. The growth is 86.4% in the test on LOX IMVI melanoma; 20.6% with SK-MEL-2 melanoma; 72.8% with UO-31 renal; 112% in the test with TK-10 renal; 69.8% in the test on A498 renal; 26.7% in the test with HL-60(TB) leukemia. Also, the growth with SR leukemia is -2.48% (active); in the test on OVCAR-4 ovarian it was 91%; with HCC-2998 colon it was -28.3% (active).
Consider `CC(=O)C1C(=O)N(C)C(=O)N(C)C1=O`, for which the growth with NCI-H23 lung is 121%; with HOP-62 NSCLC, 98.6%; in the test with NCI-H460 lung, 102%; in the test with A549/ATCC NSCLC, 96.1%; with K-562 leukemia, 108%; in the test on RXF 393 renal, 107%. Further, the growth in the test on UACC-257 melanoma was 98.6%; in the test on U251 CNS, 96.1%; with LOX IMVI melanoma, 107%; with SK-MEL-28 melanoma it was 106%; with SK-MEL-2 melanoma, 108%; with UO-31 renal, 96.1%. Further, the growth is 109% in the test with TK-10 renal; 83.2% with A498 renal; 104% with HL-60(TB) leukemia; 96.5% in the test on SR leukemia; 105% in the test on OVCAR-4 ovarian; 106% in the test on BT-549 breast. Moreover, the growth in the test on HCC-2998 colon was 112%.
In the case of `N#[N+]c1nc2nc(N)[nH]c(=O)c2[nH]1`, the growth with NCI-H23 lung was 103%; in the test with HOP-62 NSCLC, 92.5%; with NCI-H460 lung it was 101%; in the test on A549/ATCC NSCLC, 89.8%; in the test on K-562 leukemia it was 101%; with RXF 393 renal, 111%. In addition, the growth was 101% in the test on SF-295 CNS; 88.8% with UACC-257 melanoma; 91.5% with U251 CNS; 98.5% with LOX IMVI melanoma; 111% in the test on SK-MEL-28 melanoma; 101% in the test on SK-MEL-2 melanoma. The growth in the test with UO-31 renal was 72%; in the test on TK-10 renal, 90%; in the test on A498 renal it was 107%; in the test with HL-60(TB) leukemia, 100%; with SR leukemia, 94.2%; in the test on OVCAR-4 ovarian, 105%. Further, the growth in the test with HCC-2998 colon is 104%.
`COc1ccc(C(c2ccc(OC)cc2)C(Cl)(Cl)Cl)cc1`: the growth in the test on NCI-H23 lung is 81.9%; with HOP-62 NSCLC, 83.1%; in the test on NCI-H460 lung, 91.8%; with A549/ATCC NSCLC, 94.6%; in the test on K-562 leukemia, 65.7%; with RXF 393 renal, 73.4%. The growth in the test on SF-295 CNS is 102%; with UACC-257 melanoma, 78.8%; with U251 CNS it was 90.4%; with SK-MEL-28 melanoma, 103%; with SK-MEL-2 melanoma it was 77.4%; with UO-31 renal it was 53.4%. The growth with TK-10 renal was 90.3%; in the test on A498 renal, 57.3%; with HL-60(TB) leukemia it was 72.5%; in the test with SR leukemia, 71.8%; with BT-549 breast, 110%; with HCC-2998 colon, 94.4%.
Consider `O=CN1N=C(c2ccc3c(c2)OCO3)CC1c1sc(N(CCCl)CCCl)nc1Cl` (centres undefined), for which the growth in the test on NCI-H23 lung is 101%; with HOP-62 NSCLC, 93%; with NCI-H460 lung it was 105%; in the test with A549/ATCC NSCLC it was 83.9%; in the test with K-562 leukemia, 85.4%; with RXF 393 renal, 109%. The growth was 104% in the test on SF-295 CNS; 84.4% in the test with UACC-257 melanoma; 98.6% in the test with U251 CNS; 100% in the test on LOX IMVI melanoma; 101% in the test on SK-MEL-28 melanoma; 92.9% in the test with SK-MEL-2 melanoma. Also, the growth is 74.5% in the test with UO-31 renal; 95.3% in the test with TK-10 renal; 97.7% in the test with A498 renal; 88.6% in the test on HL-60(TB) leukemia; 87.6% with SR leukemia; 100% in the test on OVCAR-4 ovarian. The growth with BT-549 breast is 94.7%; with HCC-2998 colon, 106%.
Take `CNC(=O)Oc1cc(C(C)C)ccc1Sc1ccc(C(C)C)cc1OC(=O)NC`: the growth is 76.4% in the test on NCI-H23 lung; 75.9% in the test with HOP-62 NSCLC; 34.9% with NCI-H460 lung; 64.2% in the test on A549/ATCC NSCLC; 25.6% in the test on K-562 leukemia; 64.3% with RXF 393 renal. For the same compound, the growth with SF-295 CNS is 26.9%; in the test with UACC-257 melanoma it was 65.5%; in the test on U251 CNS, 46.2%; in the test with LOX IMVI melanoma, 62.2%; with SK-MEL-28 melanoma it was 66.3%; with SK-MEL-2 melanoma it was 72.4%. For the same compound, the growth in the test with UO-31 renal was 65.7%; with TK-10 renal, 84.7%; in the test with A498 renal, 88.5%; with HL-60(TB) leukemia, 40.4%; in the test on SR leukemia, 15.8%; in the test on OVCAR-4 ovarian it was 80.8%. Also, the growth with BT-549 breast is 94.2%; in the test with HCC-2998 colon, 104%.
